Reference: PubChem BioAssay (NCI)
This is part of a sample that, as a whole, favours compounds with a hit. Of some 83,000 tested, about 20% had one in any assay.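 Single-dose data. Exposure time 48 hours. Values below 10 considered active.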 Active and inactive are the calls of the source.

What was measured:
Test in all cases: NCI-60 one-dose screen, 48 h (100 = growth as untreated, 0 = no growth, -100 = all killed)
Settings in all cases: 10 µM unless noted
SK-MEL-2 melanoma = test system: SK-MEL-2 melanoma
EKVX NSCLC = test system: EKVX NSCLC
SN12C renal = test system: SN12C renal
UO-31 renal = test system: UO-31 renal
TK-10 renal = test system: TK-10 renal
ACHN renal = test system: ACHN renal
CAKI-1 renal = test system: CAKI-1 renal
A498 renal = test system: A498 renal
CCRF-CEM leukemia = test system: CCRF-CEM leukemia
MOLT-4 leukemia = test system: MOLT-4 leukemia
SR leukemia = test system: SR leukemia
RPMI-8226 leukemia = test system: RPMI-8226 leukemia
OVCAR-8 ovarian = test system: OVCAR-8 ovarian
OVCAR-5 ovarian = test system: OVCAR-5 ovarian
OVCAR-4 ovarian = test system: OVCAR-4 ovarian
SK-OV-3 ovarian = test system: SK-OV-3 ovarian
IGROV1 ovarian = test system: IGROV1 ovarian
OVCAR-3 ovarian = test system: OVCAR-3 ovarian
HS 578T breast = test system: HS 578T breast
NCI/ADR-RES ovarian = test system: NCI/ADR-RES ovarian

Measured: growth

CS(=O)(=O)Nc1cc(-c2ccc3ncc(C#N)c(NCc4cccc(F)c4)c3c2)cnc1Cl
active: SK-MEL-2 melanoma -63.4% | EKVX NSCLC -7.05% | UO-31 renal 2.87% | TK-10 renal -11% | CAKI-1 renal 4.52% | A498 renal -48.9% | MOLT-4 leukemia -10.6% | SR leukemia 2.9% | RPMI-8226 leukemia -24.2% | OVCAR-8 ovarian 7.95% | SK-OV-3 ovarian -18.2% | IGROV1 ovarian -42.5% | OVCAR-3 ovarian 2.49% | HS 578T breast -24.8%
inactive: SN12C renal 15.4% | ACHN renal 10.1% | CCRF-CEM leukemia 15.1% | OVCAR-5 ovarian 16.4% | OVCAR-4 ovarian 11.3% | NCI/ADR-RES ovarian 23.4%

COc1ccc(-n2c(/C=C3\C(=O)Nc4ccccc43)ccc2CO)cc1
inactive: SK-MEL-2 melanoma 104% | EKVX NSCLC 94.7% | SN12C renal 104% | UO-31 renal 74.1% | TK-10 renal 105% | ACHN renal 93.6% | CAKI-1 renal 84.6% | A498 renal 107% | CCRF-CEM leukemia 97.8% | MOLT-4 leukemia 90.2% | SR leukemia 105% | RPMI-8226 leukemia 94.6% | OVCAR-8 ovarian 102% | OVCAR-5 ovarian 107% | OVCAR-4 ovarian 92.6% | SK-OV-3 ovarian 105% | IGROV1 ovarian 98.5% | OVCAR-3 ovarian 114% | HS 578T breast 106% | NCI/ADR-RES ovarian 102%

O=C(CNc1nc(-c2cccc([N+](=O)[O-])c2)cs1)Nc1cccc([N+](=O)[O-])c1
active: SK-MEL-2 melanoma 9.35% | SN12C renal -4.54% | UO-31 renal -79.3% | TK-10 renal -13.6% | ACHN renal -20.1% | CAKI-1 renal -10.3% | A498 renal -77.4% | CCRF-CEM leukemia -0.65% | MOLT-4 leukemia 6.77% | SR leukemia 2.66% | RPMI-8226 leukemia -18.8% | OVCAR-8 ovarian -3.29% | OVCAR-5 ovarian -12.9% | OVCAR-4 ovarian 5.36% | SK-OV-3 ovarian -23.9% | IGROV1 ovarian -28.3% | OVCAR-3 ovarian 5.33% | HS 578T breast -11.8% | NCI/ADR-RES ovarian -11.4%
inactive: EKVX NSCLC 52.9%

O=c1[nH]c2ccccc2cc1CSc1ccccc1Nc1nccc(-c2ccc(Cl)cc2)n1
inactive: SK-MEL-2 melanoma 113% | EKVX NSCLC 88.6% | SN12C renal 94.9% | UO-31 renal 83.3% | TK-10 renal 115% | ACHN renal 81.5% | CAKI-1 renal 80.6% | A498 renal 85.5% | CCRF-CEM leukemia 101% | MOLT-4 leukemia 100% | SR leukemia 99.2% | RPMI-8226 leukemia 94.5% | OVCAR-8 ovarian 96.9% | OVCAR-5 ovarian 110% | OVCAR-4 ovarian 86.2% | SK-OV-3 ovarian 112% | IGROV1 ovarian 89.6% | OVCAR-3 ovarian 101% | HS 578T breast 88.6% | NCI/ADR-RES ovarian 95.1%

NS(=O)(=O)c1ccc(Nc2nc(N/N=C/c3c[nH]c4ccccc34)nc(Nc3ccccc3)n2)cc1
active: RPMI-8226 leukemia -5.69%
inactive: SK-MEL-2 melanoma 67.3% | EKVX NSCLC 67.4% | SN12C renal 40.2% | UO-31 renal 49.2% | TK-10 renal 94.7% | ACHN renal 81.2% | CAKI-1 renal 53.9% | A498 renal 51.2% | CCRF-CEM leukemia 12.9% | MOLT-4 leukemia 19.9% | SR leukemia 12.1% | OVCAR-8 ovarian 37.8% | OVCAR-5 ovarian 87.8% | OVCAR-4 ovarian 59.7% | SK-OV-3 ovarian 90.8% | IGROV1 ovarian 33.9% | OVCAR-3 ovarian 26.7% | HS 578T breast 42.2% | NCI/ADR-RES ovarian 93.5%

CCCCCCCn1cc2c(N[C@H](C)c3ccccc3)ncnc2n1
inactive: SK-MEL-2 melanoma 123% | EKVX NSCLC 88.2% | SN12C renal 99.2% | UO-31 renal 78.3% | TK-10 renal 126% | ACHN renal 102% | CAKI-1 renal 88.2% | A498 renal 87.6% | CCRF-CEM leukemia 99.6% | MOLT-4 leukemia 102% | SR leukemia 99.5% | RPMI-8226 leukemia 100% | OVCAR-8 ovarian 103% | OVCAR-5 ovarian 104% | OVCAR-4 ovarian 100% | SK-OV-3 ovarian 117% | IGROV1 ovarian 89.9% | OVCAR-3 ovarian 103% | HS 578T breast 91.2% | NCI/ADR-RES ovarian 102%

CC(=O)C1=C(C)NC(NNC(N)=S)=NC1c1ccccc1 (stereo not given)
inactive: SK-MEL-2 melanoma 96.9% | EKVX NSCLC 70.9% | SN12C renal 83.8% | UO-31 renal 59.5% | TK-10 renal 56.8% | ACHN renal 101% | CAKI-1 renal 64.7% | CCRF-CEM leukemia 95.5% | MOLT-4 leukemia 114% | SR leukemia 112% | RPMI-8226 leukemia 108% | OVCAR-8 ovarian 107% | OVCAR-5 ovarian 90% | OVCAR-4 ovarian 78% | SK-OV-3 ovarian 104% | IGROV1 ovarian 77.9% | OVCAR-3 ovarian 111% | HS 578T breast 103% | NCI/ADR-RES ovarian 108%
active: A498 renal 2.72%

COc1cc(-c2nc(SCCC(C)C)nc(NNC(=O)c3ccncc3)c2C#N)cc(OC)c1OC
active: IGROV1 ovarian 2.47% | HS 578T breast 8.27%
inactive: SK-MEL-2 melanoma 101% | EKVX NSCLC 54.7% | SN12C renal 60.4% | UO-31 renal 19.3% | TK-10 renal 52.8% | ACHN renal 23% | CAKI-1 renal 37.8% | A498 renal 41.9% | CCRF-CEM leukemia 95.8% | MOLT-4 leukemia 68.7% | SR leukemia 105% | RPMI-8226 leukemia 100% | OVCAR-8 ovarian 70% | OVCAR-5 ovarian 61% | OVCAR-4 ovarian 90.6% | SK-OV-3 ovarian 31.9% | OVCAR-3 ovarian 73.5% | NCI/ADR-RES ovarian 74.1%

COc1ccc(-c2nc3ccc(-c4nnc(SCC(=O)Nc5ccc(C(=O)/C=C/c6ccc(Cl)cc6)cc5)o4)cc3[nH]2)cc1
inactive: SK-MEL-2 melanoma 111% | EKVX NSCLC 99.7% | SN12C renal 88.3% | UO-31 renal 85.3% | TK-10 renal 120% | ACHN renal 97.7% | CAKI-1 renal 97.2% | A498 renal 84.3% | CCRF-CEM leukemia 96% | MOLT-4 leukemia 88.3% | SR leukemia 68.2% | RPMI-8226 leukemia 79.9% | OVCAR-8 ovarian 105% | OVCAR-5 ovarian 99.4% | OVCAR-4 ovarian 103% | SK-OV-3 ovarian 112% | IGROV1 ovarian 87.2% | OVCAR-3 ovarian 113% | HS 578T breast 90.6% | NCI/ADR-RES ovarian 107%

C[C@H]1c2[nH]c3ccccc3c2C[C@H]2C(=O)N(CCCCCCC(=O)NO)CC(=O)N21
inactive: SK-MEL-2 melanoma 76.3% | EKVX NSCLC 85.3% | SN12C renal 88.5% | UO-31 renal 83.3% | TK-10 renal 90.3% | ACHN renal 90.1% | CAKI-1 renal 87.8% | A498 renal 83.2% | CCRF-CEM leukemia 36.9% | MOLT-4 leukemia 52.3% | SR leukemia 30.8% | RPMI-8226 leukemia 73.8% | OVCAR-8 ovarian 64.5% | OVCAR-5 ovarian 80.7% | OVCAR-4 ovarian 97.1% | SK-OV-3 ovarian 101% | IGROV1 ovarian 93% | OVCAR-3 ovarian 79.9% | HS 578T breast 66.7% | NCI/ADR-RES ovarian 106%

CC(=O)O[C@@H]1C(=O)N(c2cnccn2)[C@H]1c1ccccc1[N+](=O)[O-]
active: A498 renal -20.2% | OVCAR-8 ovarian -20.5% | OVCAR-3 ovarian 2.08%
inactive: SK-MEL-2 melanoma 10.6% | EKVX NSCLC 58.7% | SN12C renal 16.5% | UO-31 renal 27.7% | TK-10 renal 79.3% | ACHN renal 21.1% | CAKI-1 renal 24.6% | CCRF-CEM leukemia 12.3% | MOLT-4 leukemia 16.4% | SR leukemia 11.5% | RPMI-8226 leukemia 13.3% | OVCAR-5 ovarian 26.8% | OVCAR-4 ovarian 66.6% | SK-OV-3 ovarian 32.6% | IGROV1 ovarian 13.6% | HS 578T breast 13.8% | NCI/ADR-RES ovarian 26.7%

COc1c(N2CC3CCCNC3C2)c(F)cc2c(=O)c(C(=O)N/N=C/c3c[nH]c4ccccc34)cn(C3CC3)c12 (stereo not given)
inactive: SK-MEL-2 melanoma 110% | EKVX NSCLC 105% | SN12C renal 95.7% | UO-31 renal 77.2% | TK-10 renal 137% | ACHN renal 99.8% | CAKI-1 renal 98.7% | A498 renal 118% | CCRF-CEM leukemia 71.2% | MOLT-4 leukemia 74.1% | RPMI-8226 leukemia 78.2% | OVCAR-8 ovarian 99% | OVCAR-5 ovarian 116% | OVCAR-4 ovarian 106% | SK-OV-3 ovarian 130% | IGROV1 ovarian 97.9% | OVCAR-3 ovarian 103% | HS 578T breast 110% | NCI/ADR-RES ovarian 104%
active: SR leukemia -12.2%

CC(C)(C)c1ccc(C(=O)Nc2nc3ccc(O)cc3s2)cc1
inactive: SK-MEL-2 melanoma 71.4% | EKVX NSCLC 47.5% | SN12C renal 53.5% | UO-31 renal 25.5% | TK-10 renal 74.9% | ACHN renal 39% | CAKI-1 renal 15.1% | A498 renal 48.7% | CCRF-CEM leukemia 41.9% | MOLT-4 leukemia 33% | SR leukemia 24.7% | RPMI-8226 leukemia 22.1% | OVCAR-8 ovarian 30.6% | OVCAR-5 ovarian 69.6% | OVCAR-4 ovarian 46.3% | SK-OV-3 ovarian 78.6% | IGROV1 ovarian 47.7% | OVCAR-3 ovarian 57.6% | HS 578T breast 77.3% | NCI/ADR-RES ovarian 40.9%

CCn1c(SCC(=O)Nc2cccc(C(=O)/C=C/c3cc(OC)c(OC)c(OC)c3)c2)nc2ccccc2c1=O
active: CCRF-CEM leukemia 4.6% | SR leukemia 5.81% | RPMI-8226 leukemia -7.09%
inactive: SK-MEL-2 melanoma 109% | EKVX NSCLC 68.6% | SN12C renal 37.6% | UO-31 renal 37.5% | TK-10 renal 132% | ACHN renal 41.7% | CAKI-1 renal 45.4% | A498 renal 71.3% | MOLT-4 leukemia 22.4% | OVCAR-8 ovarian 34.3% | OVCAR-5 ovarian 27.7% | OVCAR-4 ovarian 39.9% | SK-OV-3 ovarian 102% | IGROV1 ovarian 13% | OVCAR-3 ovarian 14.3% | HS 578T breast 59.3% | NCI/ADR-RES ovarian 14.1%

COc1ccc(-c2nc(C(Cl)Cl)nc3cc(-c4ccccc4)nn23)cc1
inactive: SK-MEL-2 melanoma 77.4% | SN12C renal 29.1% | UO-31 renal 25.7% | TK-10 renal 33.1% | CCRF-CEM leukemia 18.2% | RPMI-8226 leukemia 14.9%
active: EKVX NSCLC -3.98% | ACHN renal -55.3% | CAKI-1 renal -14.5% | A498 renal -33.4% | MOLT-4 leukemia 4.01% | SR leukemia 4.09% | OVCAR-8 ovarian -34.3% | OVCAR-5 ovarian -12.9% | OVCAR-4 ovarian -15.3% | SK-OV-3 ovarian -29.7% | IGROV1 ovarian 2.02% | OVCAR-3 ovarian -33.9% | HS 578T breast -6.94% | NCI/ADR-RES ovarian 9.82%
